According to PubChem BioAssay AID1159580 (chemical genetic matrix, 2015):
“And” between values parts separate entries of the source, which are not always exact repeats. Equal values may be shown once. In all, about 5,500 compounds went through this assay and about 2,000 (36%) were called active. Another 18% or so got no clear call; they are omitted. Rule as the data show it: active = normalized growth mostly below about 0.91 (no sharp cut-off); inconclusive = no clear call, values can overlap the other calls; inactive = mostly above about 0.92. Some of the results follow.

Experiment: chemical genetic growth profiling, strain panel (AID 1159580);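 also: tested at 20 µM; growth read once vehicle control cultures reached saturation at 30 °C; 1 = growth at the plate median or of vehicle wells; lower values mean less growth of the strain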
Details: S. cerevisiae deletion strains, growth OD

Measured: normalized growth

CC1(C)C(=O)C=C[C@@]2(C)C1CC(=O)[C@]1(C)C2CC[C@@]2(C)[C@H](c3ccoc3)OC(=O)[C@H]3O[C@]321 (some centres undefined)
inactive: locus YAL021C, strain ccr4, stronger effect = lower value 1.02 | locus YAL026C, strain drs2, stronger effect = lower value 0.99 | locus YAL030W, strain snc1, stronger effect = lower value 0.981 | locus YBL061C, strain skt5, stronger effect = lower value 0.975 | locus YBR009C, strain hhf1, stronger effect = lower value 1.04 | locus YBR021W, strain FUR4, stronger effect = lower value 0.992 | locus YBR023C, strain chs3, stronger effect = lower value 0.991 | locus YBR171W, strain sec66, stronger effect = lower value 0.98 | locus YBR229C, strain ROT2, stronger effect = lower value 0.999 | locus YBR231C, strain swc5, stronger effect = lower value 1.03 | locus YBR279W, strain paf1, stronger effect = lower value 1.01 | locus YCL016C, strain dcc1, stronger effect = lower value 0.988 | locus YCL029C, strain bik1, stronger effect = lower value 1.02 | locus YCL061C, strain MRC1, stronger effect = lower value 0.988 | locus YCL069W, strain vba3, stronger effect = lower value 0.977 | locus YCR088W, strain abp1, stronger effect = lower value 0.998 | locus YDL005C, strain med2, stronger effect = lower value 0.977 | locus YDL035C, strain GPR1, stronger effect = lower value 0.99 | locus YDL040C, strain nat1, stronger effect = lower value 0.977 | locus YDL074C, strain BRE1, stronger effect = lower value 0.991 | locus YDL101C, strain DUN1, stronger effect = lower value 1.01 | locus YDL134C, strain PPH21, stronger effect = lower value 1.01 | locus YDL185W, strain tfp1, stronger effect = lower value 1.01 | locus YDL192W, strain arf1, stronger effect = lower value 1.01 | locus YDR001C, strain nth1, stronger effect = lower value 0.992 | locus YDR069C, strain doa4, stronger effect = lower value 0.949 | locus YDR101C, strain arx1, stronger effect = lower value 0.991 | locus YDR137W, strain rgp1, stronger effect = lower value 0.989 | locus YDR150W, strain NUM1, stronger effect = lower value 0.995 | locus YDR159W, strain sac3, stronger effect = lower value 1 | locus YDR162C, strain NBP2, stronger effect = lower value 0.962 | locus YDR195W, strain ref2 1.02 | locus YDR297W, strain sur2, stronger effect = lower value 0.994 | locus YDR318W, strain mcm21, stronger effect = lower value 1.01 | locus YDR334W, strain swr1, stronger effect = lower value 0.988 | locus YDR335W, strain msn5, stronger effect = lower value 0.994 | locus YDR388W, stronger effect = lower value 1.02 | locus YDR392W, strain spt3, stronger effect = lower value 0.925 | locus YDR502C, strain sam2, stronger effect = lower value 1.04 | locus YEL003W, strain gim4, stronger effect = lower value 0.975 | locus YEL037C, strain rad23, stronger effect = lower value 0.989 | locus YEL061C, strain CIN8 (second series), stronger effect = lower value 0.996 | locus YEL061C, strain CIN8, stronger effect = lower value 0.986 | locus YER015W, strain faa2, stronger effect = lower value 0.975 | locus YER016W, strain bim1, stronger effect = lower value 0.966 | locus YER110C, stronger effect = lower value 1.02 | locus YER111C, strain swi4, stronger effect = lower value 0.968 | locus YER155C, strain BEM2 (second series), stronger effect = lower value 1.04 | locus YER155C, strain BEM2, stronger effect = lower value 1 | locus YER167W, strain BCK2, stronger effect = lower value 0.986 | locus YFR010W, strain ubp6, stronger effect = lower value 1.02 | locus YGL078C, strain dbp3, stronger effect = lower value 1.02 | locus YGL086W, strain mad1, stronger effect = lower value 1.01 | locus YGL167C, strain pmr1, stronger effect = lower value 0.992 | locus YGL173C, strain kem1, stronger effect = lower value 1.01 | locus YGL227W, strain vid30, stronger effect = lower value 0.994 | locus YGL240W, strain doc1, stronger effect = lower value 1.06 | locus YGL248W, strain PDE1, stronger effect = lower value 1 | locus YGL253W, strain hxk2, stronger effect = lower value 0.981 | locus YGR135W, strain pre9, stronger effect = lower value 1.05 | locus YGR252W, strain gcn5, stronger effect = lower value 1.09 | locus YHR013C, strain ard1, stronger effect = lower value 0.964 | locus YHR027C, strain rpn1, stronger effect = lower value 0.995 | locus YHR030C, strain SLT2, stronger effect = lower value 0.988 and 0.992 | locus YHR079C, strain IRE1 (second series), stronger effect = lower value 1.01 | locus YHR079C, strain IRE1, stronger effect = lower value 0.987 | locus YHR094C, strain hxt1, stronger effect = lower value 1.02 | locus YHR129C, strain ARP1, stronger effect = lower value 0.988 | locus YHR142W, strain chs7, stronger effect = lower value 0.968 | locus YHR200W, strain rpn10, stronger effect = lower value 1.01 | locus YIL066C, strain RNR3, stronger effect = lower value 0.978 | locus YIL073C, strain SPO22, stronger effect = lower value 1.04 | locus YIL125W, strain kgd1, stronger effect = lower value 0.998 | locus YIR030C, strain dcg1, stronger effect = lower value 1.01 | locus YJL092W, strain hpr5, stronger effect = lower value 0.971 | locus YJL095W, strain BCK1 (second series), stronger effect = lower value 0.976 | locus YJL095W, strain BCK1, stronger effect = lower value 1 and 0.983 | locus YJL115W, strain asf1, stronger effect = lower value 0.983 | locus YJL129C, strain trk1, stronger effect = lower value 0.952 | locus YJL134W, strain LCB3, stronger effect = lower value 0.986 | locus YJL154C, strain vps35, stronger effect = lower value 0.978 | locus YJL164C, strain tpk1, stronger effect = lower value 0.985 | locus YJL166W, strain qcr8, stronger effect = lower value 1 | locus YJL168C, strain set2, stronger effect = lower value 1 | locus YJL187C, strain SWE1 (second series), stronger effect = lower value 1.02 | locus YJR066W, strain TOR1, stronger effect = lower value 0.927 | locus YJR075W, strain HOC1, stronger effect = lower value 0.995 | locus YKL009W, strain mrt4, stronger effect = lower value 1 | locus YKL068W, stronger effect = lower value 1 | locus YKL085W, strain MDH1 (second series), stronger effect = lower value 0.992 | locus YKL085W, strain MDH1, stronger effect = lower value 0.992 | locus YKL160W, strain elf1, stronger effect = lower value 0.976 | locus YKL190W, strain CNB1, stronger effect = lower value 0.997 | locus YKR001C, strain vps1, stronger effect = lower value 1.03 | locus YKR026C, strain gcn3, stronger effect = lower value 0.998 | locus YKR091W, strain srl3, stronger effect = lower value 0.974 | locus YLL001W, strain dnm1, stronger effect = lower value 1 | locus YLL026W, stronger effect = lower value 0.997 | locus YLL041C, strain sdh2, stronger effect = lower value 0.982 | locus YLR027C, strain aat2, stronger effect = lower value 1 | locus YLR039C, strain RIC1, stronger effect = lower value 0.886 | locus YLR058C, strain SHM2, stronger effect = lower value 0.996 | locus YLR102C, strain apc9, stronger effect = lower value 1.01 | locus YLR113W, strain HOG1, stronger effect = lower value 1.01 | locus YLR221C, strain rsa3, stronger effect = lower value 1.04 | locus YLR258W, strain gsy2, stronger effect = lower value 0.976 | locus YLR262C, strain YPT6 (second series), stronger effect = lower value 0.972 | locus YLR262C, strain YPT6, stronger effect = lower value 0.897 | locus YLR268W, strain sec22, stronger effect = lower value 0.982 | locus YLR320W, strain mms22, stronger effect = lower value 1.02 | locus YLR330W, strain CHS5, stronger effect = lower value 0.994 | locus YLR342W, strain FKS1 (second series), stronger effect = lower value 0.982 | locus YLR342W, strain FKS1, stronger effect = lower value 0.98 | locus YLR357W, strain rsc2, stronger effect = lower value 0.941 | locus YLR370C, strain arc18, stronger effect = lower value 0.99 | locus YLR371W, strain rom2, stronger effect = lower value 0.998 | locus YLR384C, strain iki3, stronger effect = lower value 0.987 | locus YLR418C, strain cdc73, stronger effect = lower value 1.04 | locus YML016C, strain PPZ1, stronger effect = lower value 0.984 | locus YML032C, strain rad52, stronger effect = lower value 1.02 | locus YML120C, strain ndi1, stronger effect = lower value 0.988 | locus YML124C, strain tub3, stronger effect = lower value 1.01 | locus YMR058W, strain fet3, stronger effect = lower value 1 | locus YMR078C, strain ctf18, stronger effect = lower value 1.01 | locus YMR125W, strain sto1, stronger effect = lower value 0.973 | locus YMR129W, stronger effect = lower value 0.971 | locus YMR205C, strain PFK2, stronger effect = lower value 1.04 | locus YMR223W, strain ubp8, stronger effect = lower value 1.01 | locus YMR231W, strain pep5, stronger effect = lower value 0.982 | locus YMR307W, strain GAS1, stronger effect = lower value 0.868 | locus YNL067W, strain RPL9B, stronger effect = lower value 1.01 | locus YNL071W, strain lat1, stronger effect = lower value 1 | locus YNL128W, strain TEP1, stronger effect = lower value 0.978 | locus YNL183C, strain NPR1, stronger effect = lower value 0.931 | locus YNL209W, strain ssb2, stronger effect = lower value 0.989 | locus YNL233W, strain BNI4, stronger effect = lower value 0.987 | locus YNL248C, strain rpa49, stronger effect = lower value 0.93 | locus YNL250W, strain rad50, stronger effect = lower value 1.03 | locus YNL271C, strain bni1, stronger effect = lower value 1 | locus YNL298W, strain CLA4, stronger effect = lower value 1.03 | locus YNL307C, strain MCK1, stronger effect = lower value 1 | locus YNL322C, strain KRE1 (second series), stronger effect = lower value 0.958 | locus YNR049C, strain mso1, stronger effect = lower value 0.952 | locus YNR052C, strain pop2, stronger effect = lower value 1.03 | locus YOL006C, strain TOP1, stronger effect = lower value 0.987 | locus YOL012C, strain htz1 1.38 | locus YOL147C, strain pex11, stronger effect = lower value 1.01 | locus YOR001W, strain rrp6, stronger effect = lower value 1 | locus YOR061W, strain CKA2, stronger effect = lower value 0.991 | locus YOR069W, strain VPS5, stronger effect = lower value 0.995 | locus YOR070C, strain gyp1, stronger effect = lower value 0.995 | locus YOR080W, strain dia2, stronger effect = lower value 0.986 | locus YOR083W, strain WHI5, stronger effect = lower value 0.907 | locus YOR106W, strain vam3, stronger effect = lower value 0.955 | locus YOR136W, strain idh2, stronger effect = lower value 1.01 | locus YOR144C, strain elg1, stronger effect = lower value 1.01 | locus YOR184W, strain ser1, stronger effect = lower value 0.974 | locus YOR231W, strain MKK1, stronger effect = lower value 0.983 | locus YOR265W, strain rbl2, stronger effect = lower value 0.984 | locus YOR270C, strain vph1, stronger effect = lower value 0.993 | locus YOR290C, strain snf2, stronger effect = lower value 0.976 | locus YOR316C, strain cot1, stronger effect = lower value 1.01 | locus YPL051W, strain arl3, stronger effect = lower value 1 | locus YPL055C, strain LGE1, stronger effect = lower value 1 | locus YPL078C, strain atp4, stronger effect = lower value 0.976 | locus YPL106C, strain sse1, stronger effect = lower value 0.986 | locus YPL240C, strain hsp82, stronger effect = lower value 0.996 | locus YPL241C, strain CIN2, stronger effect = lower value 0.987 | locus YPL256C, strain CLN2, stronger effect = lower value 0.987 | locus YPR119W, strain clb2, stronger effect = lower value 1.01 | locus YPR141C, strain kar3, stronger effect = lower value 1 | locus YPR163C, strain tif3, stronger effect = lower value 1.01 | locus YPR167C, strain met16, stronger effect = lower value 1.01 | strain wtn01, stronger effect = lower value 1
